High-throughput results as filed in PubChem BioAssay.
TRPML1 blocker = human mucolipin-1 channel inhibition; TRPML1-inducible cells, Ca2+ dye fluorescence, FDSS; stronger effect = lower value; inhibition of EC80 agonist-evoked calcium signal; activity change, negative = inhibition, % (no concentration beside the values); AID 624415; Q9GZU1; 390,000 compounds, 0.02% hits; in the data active means activity change below about -50%; inconclusive means between about -30% and that limit;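 further: stimulus is agonist 54-4 at its EC80 concentration; on the % scale 0 is the no-effect control and ±100 the full control effect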
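Tet-induced TRPML1-DL cells loaded with Ca8 no-wash calcium dye were read kinetically on FDSS. Compound addition was followed by EC80 agonist 54-4 (4 uM final); inhibition was read over 110 s.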
GLP1R cytotox = cytotoxicity counter-screen for GLP-1 receptor inverse agonists; AID 624418; 410,000 compounds, 0.13% hits; Potency, µM (titrated, usually from 38.3 µM), for the others: top-dose activity change, negative = inhibition, usual class: inhibitors; HEK293 cAMP-luciferase reporter cells, luminescence, 24 h;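 further: loss of luciferase light is scored as toxicity; potency means the concentration at half of the fitted maximal effect; on the % scale 0 is the no-effect control and ±100 the full control effect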
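Seeding density was 200 cells/uL; after overnight-length (12 h) culture, 23 nL compounds went on for 24 h at 37 °C. Readout used a luciferase detection reagent, luminescence taken after 12 min at room temperature.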
TRPML1 agonist = human mucolipin-1 channel agonism; TRPML1-expressing cells, Ca2+ dye fluorescence, FDSS; activation, % (test concentration not listed); 410,000 compounds, 0.12% hits; AID 624414; in the data active means activation above about 50%; inconclusive means mostly about 30% to 49%; further: 0% is about no effect
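Calcium fluorescence on an FDSS kinetic reader gave the read-out. Tet-induced TRPML1-DL cells were plated overnight, dye-loaded (Ca8 with quencher, 45-90 min, room temperature, dark), then read 110 s after compound addition, and again 110 s after 4uM final 54-4 (EC80).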
TRHR ag = agonists of human TRH receptor; activation, % at 2 µM; 360,000 compounds, 0.18% hits; P34981; TRHR cells, calcium flux fluo-8, FDSS agonist mode; in the data active means activation above about 30%; further: 0% is about no effect
Target sequence (P34981 whole entry, looked up): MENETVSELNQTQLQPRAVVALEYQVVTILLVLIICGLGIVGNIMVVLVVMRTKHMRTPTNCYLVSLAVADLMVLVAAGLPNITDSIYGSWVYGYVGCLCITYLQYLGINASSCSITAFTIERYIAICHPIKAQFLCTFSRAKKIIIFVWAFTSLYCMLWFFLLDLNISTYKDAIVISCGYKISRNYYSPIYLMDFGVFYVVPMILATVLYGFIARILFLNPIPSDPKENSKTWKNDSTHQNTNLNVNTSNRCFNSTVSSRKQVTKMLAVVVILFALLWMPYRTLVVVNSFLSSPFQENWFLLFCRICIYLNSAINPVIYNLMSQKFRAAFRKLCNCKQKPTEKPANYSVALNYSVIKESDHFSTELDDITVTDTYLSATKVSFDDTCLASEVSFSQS
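Fluo-8-loaded TRHR cells; 10 s baseline, compound added, kinetic Ca2+ fluorescence read 1/s, agonist mode.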
TRHR PAM = TRH receptor (human) allosteric enhancement; enhancement, % at 2 µM; 360,000 compounds, 0.66% hits; TRHR cells, fluo-8 calcium fluorescence, EC20 TRH enhancement; in the data active means enhancement above about 30%; further: 0% is about no effect
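TRHR-expressing cells loaded with fluo-8 calcium dye were read kinetically (ex 480/em 530) during compound addition, then stimulated with an EC20 of TRH (10 nM final). Enhancement of the Gq-mediated intracellular calcium response was scored.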
PTHR1 ag = PTHR1 (human) receptor agonism | Potency, µM (doses to about 115 µM), inactives show at the highest dose activation, most hits filed as activators | Q03431 | 410,000 compounds, 0.075% hits | AID 743266 | HEK293 GP2 PTHR1 cells, GloSensor cAMP luminescence, 1 h; further: potency means the concentration at half of the fitted maximal effect; nearly all actives have a fitted effect of over 55% in size
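HEK-293-derived GP2 cells expressing PTHR1 and a GloSensor cAMP reporter, 3,000/well, plated overnight, given luciferin plus IBMX (each 0.5 mM as added) for 1 h at 37 °C, then compound for 1 h at 37 °C. Luminescence was read after 15 min at room temperature.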
* = called active by the depositor; i = inactive; ? = inconclusive; / = no result shown; ! = not active in a repeat; [ ] = dose if it differs, or a comment. Hits are enriched below; roughly 0.93% of the tested compounds scored in any of these assays. Unless noted, the call rests on the fitted dose curve; in most records, active means well fitted curve in the direction sought with a large enough effect; inconclusive means small, poorly fitted or top-dose-only effect, or another doubt; inactive means no such curve, though single readings can be large; an effect the other way counts as inactive or inconclusive.

SMILES | TRPML1 blocker | GLP1R cytotox | TRPML1 agonist | TRHR ag | TRHR PAM | PTHR1 ag
C/C(=N/NC(=O)Nc1ccccc1)c1ccc(C)cc1 | 37.2 | -4.1% | 1.2 | 0.0 | 32.7* | i
Cc1ccc(Cl)cc1N1CCN(C(=O)c2cc3ccc4cccnc4c3[nH]2)CC1 | -3.6 | -4.1% | 2.2 | -1.3 | 30.4* | -76.4%
CN([C@@H](C(=O)OC(C)(C)C)c1ccccc1)S(=O)(=O)c1cccc(S(=O)(=O)N(C)[C@@H](C(=O)OC(C)(C)C)c2ccccc2)c1 | -19.1 | 4.5% | 70.5* | 0.3 | 5.2 | -32.3%
COc1cc(/C=N/NC(=O)CNc2n[nH]c(=O)[nH]c2=O)ccc1O | -19.4 | 12.7% | 0.9 | 0.4 | -2.4 | i
CC(C)(C)n1ncc2c(=O)n(Cc3ccc(F)cc3F)cnc21 | 2.0 | / | 0.9 | / | / | /
Cc1cc(C)nc(/N=C(\N)Nc2ccc(S(=O)(=O)O)cc2)n1 | 21.0 | -1.2% | -0.2 | 0.3 | -12.1 | i
O=C(N/N=C/c1c(O)ccc2ccccc12)c1cccc(C(F)(F)F)c1 | 19.3 | ? | 91.5* | 98.7* | 13.6 | -23.0%
CC(=O)NNc1ncnc2c1cnn2-c1ccc(C)c(Cl)c1 | 17.8 | 17.7% | 0.1 | 0.6 | 31.4* | i
COC(=O)c1ccc(NC(=O)c2nc(S(=O)(=O)Cc3ccccc3F)ncc2Cl)cc1 | / | / | 1.2 | / | / | /
COc1ccc(F)c(Cn2cnc3c(cnn3C(C)(C)C)c2=O)c1Cl | -28.1 | / | 1.7 | / | / | /
C#CCOCCOCCOCCNc1nc(N2CCN(C(=O)[C@H]([C@@H](C)CC)n3cc([C@@H](N)CC(C)C)nn3)CC2)nc(N2CCN(C(=O)[C@H](CCCCN)n3cc([C@@H](N)CC(C)C)nn3)CC2)n1 | -20.9 | -0.7% | 1.0 | -0.1 | 37.5* | -21.6%
CCCN(C(=O)c1cc2c(Cl)nc3ccccc3c2s1)c1cccc(C)c1 | 31.2 | 4.2% | 1.5 | 1.2 | 39.9* | -9.8%
O=C(Cn1ncc(Cl)c(Cl)c1=O)N1CCc2ccccc21 | -11.8 | 5.62µM* | 0.1 | -4.9 | -5.7 | -31.2%
Cc1ccc(S(=O)(=O)Nc2ncnc3ccccc23)cc1 | 2.1 | 8.5% | -0.3 | 0.6 | 31.1* | -25.1%
COc1ccc(OC)c(C(=O)c2coc3ccc(O)cc23)c1 | 5.2 | -44.2% | 0.1 | -1.0 | 40.1* | i
COc1cccc(-c2nnc(NC(=O)c3cccc(F)c3)o2)c1 | 20.1 | 3.6% | 0.5 | -0.3 | 33.2* | -5.1%
O=[S+]([O-])(c1ccc2c(c1)OCCO2)N1CCN([S+](=O)([O-])c2c(F)cc(Br)cc2F)CC1 | / | / | / | -0.3 | -2.5 | /
C=CCN(CC=C)C(=S)NC(=O)c1ccc(OC)cc1 | -8.1 | 0.631µM* | -0.4 | 0.0 | 4.6 | i
O=C(O)c1ccc(-c2nc3scc(-c4ccccc4)c3c(=O)[nH]2)cc1 | 7.5 | 5.0% | 0.1 | 0.7 | -2.9 | 17.8µM*
Oc1ccc(COC2CCN(Cc3ccccc3)C2)c2cccnc12 (centres undefined) | / | / | / | 0.1 | -1.7 | /
Cc1cc(C)c2nc(N(CCCN(C)C)C(=O)c3ccc4c(c3)CCCC4)sc2c1 | 9.3 | ? | -0.2 | 2.9 | 33.5* | i
Nc1nc(=S)[nH]c2n[nH]nc12 | / | / | -0.1 | / | / | /
Cc1ccc(OC(C)C(=O)N(C)Cc2ccccc2)c([N+](=O)[O-])n1 (centres undefined) | -4.2 | 3.9% | -0.8 | 1.8 | 39.2* | i
COCC(=O)NNS(=O)(=O)c1ccccc1[N+](=O)[O-] | 23.7 | 13.3% | 0.3 | -0.1 | -3.9 | i
C/C(CC(=O)Nc1ccccc1)=N\NC(=O)COc1ccc(C)cc1Br | 3.4 | -2.2% | 0.0 | 0.2 | 33.7* | -3.6%
SMILES | TRPML1 blocker | GLP1R cytotox | TRPML1 agonist | TRHR ag | TRHR PAM | PTHR1 ag
CC(Sc1nc2ccccc2[nH]1)C(=O)O (centres undefined) | -4.7 | -4.2% | -1.3 | -1.8 | 5.3 | -9.3%[57.5 µM]
Cc1ccc(S(=O)(=O)N2CCN(c3nc(-n4ccnn4)nc4ccccc34)CC2)cc1 | / | / | -0.4 | / | / | /
COc1cccc(OC)c1-c1cc(CCCc2cc(-c3c(OC)cccc3OC)nc3ccccc23)c2ccccc2n1 | / | / | 2.4 | / | / | /
CCCN1C(=O)c2ccccc2NC1c1ccc(Cl)cc1 (centres undefined) | 8.1 | 1.4% | -0.5 | -0.1 | -2.3 | -4.2%
CCc1cc2ccc(C)c(C)c2nc1SCC(=O)Nc1cc(C)on1 | 7.5 | 4.8% | -0.7 | 0.6 | 1.7 | 23.5%
Cc1ccc(NC(=O)COc2ccccc2C(=O)Nc2ccccc2)cc1 | / | / | -0.2 | / | / | /
CCn1c(=O)c(C(=O)NNC(=O)c2ccccc2F)c(O)c2ccccc21 | -1.1 | 12.4% | 17.2 | 42.9* | -8.1 | -49.6%
CN(C)/[N+]([O-])=N/Oc1ccc([N+](=O)[O-])cc1C(F)(F)F | -12.3 | / | 0.5 | / | / | /
CC(C)(C)c1ccc(C(=O)NCC(=O)OC(C(=O)Nc2cc(C(F)(F)F)ccc2Cl)c2ccccc2)cc1 (centres undefined) | / | / | / | 0.6 | -11.4 | /
O=C(NCC1CC1)c1ccc2nc(-c3ccoc3)c(-c3ccoc3)nc2c1 | / | / | -0.9 | / | / | /
C[n+]1ccc(/C=C/c2ccc([N+](C)(C)C)cc2)c2ccccc21 | / | / | -0.7 | / | / | /
CCCCCCCn1ccc(=N)cc1 | 7.0 | -28.9% | 0.9 | 0.1 | 11.2 | -86.5%[57.5 µM]
